Compound activity deposited in PubChem BioAssay by several laboratories.
A selection: hits, their analogues and other compounds. The true share with any hit is near 2.4%.
SENP6 block: SENP6 protease inhibition; Recombinant SENP6 catalytic domain, aminoluciferin luminescence; 330,000 tested, 1.8% active; inhibition, % at 10 µM;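 active = inhibition above about 50% at the single tested dose, limit read from the data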;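 note: plate controls were DMSO wells with enzyme for no effect and DMSO wells lacking enzyme for full effect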
SENP8 block-1: SENP8 (human) protease inhibition; recombinant SENP8, Nedd8 substrate fluorescence; inhibition, % at 20 µM; 360,000 tested, 0.64% active; AID 602440; in the data active = inhibition mostly above about 40%, no sharp cut-off; inactive = mostly below about 27%
Target sequence (Q96LD8 whole entry, looked up): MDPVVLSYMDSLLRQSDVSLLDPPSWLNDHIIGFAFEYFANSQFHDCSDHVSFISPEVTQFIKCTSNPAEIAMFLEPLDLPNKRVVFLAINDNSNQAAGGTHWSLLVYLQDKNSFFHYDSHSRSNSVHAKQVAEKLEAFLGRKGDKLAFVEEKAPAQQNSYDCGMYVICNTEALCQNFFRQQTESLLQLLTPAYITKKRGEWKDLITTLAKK
SENP7 inh: inhibitors of human SENP7 protease. Q9BQF6. inhibition, % at 5 µM. AID 434973. recombinant SENP7, Z-RLRGG-aminoluciferin luminescence, 40 min. 330,000 tested, 1.5% active;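 active = inhibition above about 50% at the single test dose, limit read from the data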;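 note: plate controls were DMSO with enzyme for no effect and no enzyme buffer wells for full effect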
SENP8 block-2: inhibitors of human SENP8 protease; Q96LD8; purified SENP8, Z-RLRGG-aminoluciferin cleavage, luminescence; inhibition, % at 10 µM; 330,000 tested, 1.2% active; AID 2540; in the data active = inhibition above about 50%
Platelet DG rel: platelet dense granule release activity. human platelet-rich plasma, SFLLRN dense granule ATP release, luminescence. inhibition, %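 (compounds screened at 7.5 µM in platelet-rich plasma)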. 300,000 tested, 0.22% active;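 active = mean replicate score, as percent of positive control, at or above 50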
Starred values were filed as active, the others as inactive; / = no result given.

SMILES	SENP6 block	SENP8 block-1	SENP7 inh	SENP8 block-2	Platelet DG rel
Oc1ccc(N=Nc2cccc(C(F)(F)F)c2)cc1C=Nc1ccc(N2CCOCC2)cc1	66*	36*	11	43	6
CC(C)OC(=O)CSc1nnc(CNc2ccc(Cl)cc2)n1C	0	10	8	5	-5
COc1cccc(CNc2ncc(Br)cc2Br)c1O	-14	40*	-8	-6	2
CNC(=O)C[C@H]1C(=O)N(CCc2ccccc2)C[C@@H]1C	/	19	/	/	/
COC(=O)c1cc(C)nc2c1C(=O)C(=O)C=C2N1CCOCC1	90*	111*	93*	98*	9
CC1CCCN(C2=C(NS(=O)(=O)c3ccc(Cl)cc3)C(=O)c3ccccc3C2=O)C1 (configuration not stated)	32	60*	12	12	3
CCOC(=O)/C(N=Nc1sc(C(=O)OCC)c(C)c1C(=O)OCC)=C(\C)O	11	/	-2	8	6
COC(=O)CCC(=O)OC1(C)C(=O)C2=CN(CCN3CCOCC3)C(c3ccc(OC)cc3)=CC2=C(Br)C1=O (configuration not stated)	52*	/	16	23	7
O=C(Nc1cccc(Cl)c1)c1ccc2c(=O)n3c(nc2c1)CCCCC3	84*	-5	80*	64*	6
CCN(CC)c1ccc(/C=C(\C#N)c2ccccn2)cc1	84*	2	88*	88*	9
O=[N+]([O-])c1ccc(CCNc2cccc3ccccc23)c([N+](=O)[O-])c1	55*	-25	12	36	-9
Cc1nnc2c(NC3CCCCC3)nc3ccccc3n12	15	-13	-3	8	17
CCc1ccc([C@H]2C(C(=O)O)=C[C@@H](CC3CCCC3)N2S(=O)(=O)c2ccc(C)cc2)cc1	-2	4	-10	14	/
Cn1c(=O)[nH]c(=O)c2c1nc(N1CCCC1)n2CCO	13	8	0	0	4
CCOC(=O)c1c(NC(=O)/C=C/c2ccc(C)o2)sc(C)c1C	-5	-81	-7	-6	-9
O=C(Nc1cccc(NC(=O)c2ccccc2Cl)c1)c1ccco1	-24	13	8	-10	59*
CCNC(=S)NS(=O)(=O)c1ccccc1	7	42*	3	2	-4
CC(C)(O)C(=O)N=Nc1c(O)[nH]c2ccccc12	-16	17	1	-4	-3
COc1cc2c(cc1OC)-c1cc(Nc3ccc(N(C)C)cc3)nc(=O)n1CC2	-8	-264	-10	-7	76*
Clc1ncccc1-c1nnn(-c2ccccc2Br)n1	9	6	-9	1	4
CCOC(=O)c1c(C)c(-c2ccccc2)n(CC(=O)N2CCCC2)c1C	-6	7	17	-13	56*
Cc1cccc(C)c1NC(=O)c1csc([C@@H]2O[C@H](CO)[C@H](O)[C@H](O)[C@H]2O)n1	/	0	/	/	/
Nc1nc(COC(=O)C2CC(=O)N(CCc3ccccc3)C2)nc(Nc2ccccc2)n1 (configuration not stated)	-16	9	-13	-13	/
Cc1cc2c(cc1C)C(=O)C(Br)=C(N)C2=O	/	79*	/	/	/
O=C(COC(=O)c1c[nH]c(=O)[nH]c1=O)Nc1ccccc1Br	-21	26	-5	-9	82*
SMILES	SENP6 block	SENP8 block-1	SENP7 inh	SENP8 block-2	Platelet DG rel
CCN1CCC2(CC1)N=C(c1ccc(F)cc1)C(=S)N2C(=O)c1ccc(C(C)(C)C)cc1	-11	19	5	2	1
Cc1cc(C)c2c(N)c(-c3nc4ccccc4[nH]3)sc2n1	-8	-485	1	-4	-1
COc1ccc(CCNCc2cc(C)n(-c3ccc(OC)cc3)c2C)cc1	-8	46*	-9	-10	-6
O=[N+]([O-])c1cc(/C=N/N/C(=N/c2ccccn2)c2ccccn2)ccc1O	15	47*	-2	1	-7
Cc1cccc2nc(COc3ccc4ccccc4c3Br)cn12	57*	17	34	22	4
Cc1cccc(N=C/C(C(=O)C(F)(F)F)=C(\O)c2ccco2)c1	77*	-135	83*	28	17
O=C(NC1CCCC1)C(c1ccco1)N1CCN(c2c(Cl)cncc2Cl)CC1 (configuration not stated)	/	13	/	/	/
CCNc1ccccc(-c2ccc3ccccc3n2)c1=O	-19	-4	-3	-2	-5
O=C(NC(=O)c1ccccc1O)c1ccc2c(c1)CCO2	65*	-33	42	51*	0
